Screening data as filed in PubChem BioAssay.
RORgamma inh = inhibitors of mouse ROR gamma transcriptional activity; P51450; Drosophila S2 Gal4-RORgamma UAS-luciferase reporter, 20 h; Potency, µM (top dose mostly 53.6 µM), without a hit: at the top dose activity change, negative = inhibition, actives largely listed as inhibitors; hit rate 5.4% among 310,000; AID 2551; note: nearly all actives have a fitted effect of over 60% in size
Target sequence (P51450 whole entry, looked up, the tested form may be a part): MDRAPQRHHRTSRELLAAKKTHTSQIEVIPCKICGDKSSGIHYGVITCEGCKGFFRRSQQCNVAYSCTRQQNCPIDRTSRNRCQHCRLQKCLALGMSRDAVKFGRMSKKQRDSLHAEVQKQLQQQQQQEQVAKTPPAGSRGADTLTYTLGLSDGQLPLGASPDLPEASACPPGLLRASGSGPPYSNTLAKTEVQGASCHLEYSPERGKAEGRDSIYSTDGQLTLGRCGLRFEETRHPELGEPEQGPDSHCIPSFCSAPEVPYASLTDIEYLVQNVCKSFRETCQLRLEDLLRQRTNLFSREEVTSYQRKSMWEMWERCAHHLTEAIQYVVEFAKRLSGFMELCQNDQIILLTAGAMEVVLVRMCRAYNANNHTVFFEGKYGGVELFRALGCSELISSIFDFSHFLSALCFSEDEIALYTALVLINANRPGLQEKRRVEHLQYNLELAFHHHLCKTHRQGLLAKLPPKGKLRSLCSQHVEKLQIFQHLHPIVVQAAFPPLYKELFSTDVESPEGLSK
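Stable Schneider cell line, Gal4 DNA-binding domain fused to ROR gamma, UAS-luciferase. Cmpd 1 hr RT → CuSO4 700 uM final → 20 hr RT → luciferase reagent 10 min → luminescence.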
Gal4-VP16 FLuc = Gal4-VP16 reporter inhibition counter-screen; Drosophila S2 Gal4-VP16 UAS-luciferase, luminescence, 20 h; Potency, µM (doses to about 53.6 µM), for inactives: at the top dose activity, negative = inhibition, most hits filed as inhibitors; hit rate 3.5% among 310,000;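 note: Gal4-VP16 expression switched on by copper sulfate through the metallothionein promoter; nearly all actives have a fitted effect of over 50% in size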
ELG1 repair inh = blocks ELG1-dependent DNA repair in HEK293T cells; Potency, µM (highest dose often 46.1 µM), for inactives: at the top dose activity change, negative = inhibition, most hits filed as inhibitors; hit rate 2.3% among 330,000; HEK293T ELG1-luciferase reporter, luminescence, 16 h; DNA damage induced by 5-fluorouridine; note: nearly all actives have a fitted effect of over 55% in size
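Overnight (16 hr) co-exposure of 2,000 cells/well to 5-fluorouridine and compound at 37 °C preceded detection. Luciferase was quantified via ONE-Glo luminescence; loss of signal denotes inhibition.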
TDP1 cell CPT = DT40-hTDP1 cell growth loss with CPT; chicken DT40 Tdp1-/-;hTDP1 cells + 20 nM CPT, ATP luminescence, 48 h; Potency, µM (series often up to 46.2 µM), inactives show top-dose activity change, negative = growth inhibition, actives largely listed as inhibitors; hit rate 12% among 420,000; note: nearly all actives have a fitted effect of over 55% in size
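Cell growth measured by CellTiter-Glo luminescence after a minimum 48 h, 37 C compound exposure with 20 nM CPT in Tdp1-knockout DT40 cells stably expressing hTDP1, seeded 400/well; qHTS titration format.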
12-LOX inh = inhibitors of human 12S-lipoxygenase ALOX12; P18054; purified 12hLO, xylenol orange hydroperoxide absorbance; Potency, µM (top dose mostly 108 µM), for inactives: top-dose activity change, negative = inhibition, hits mostly inhibitors; hit rate 1.1% among 580,000; AID 1671190
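Hydroperoxide product was detected by ferrous iron/xylenol orange as the 573 to 405 nm absorbance ratio. Arachidonic acid at 40 uM (final) was turned over for 30 min at room temperature by 150 nM human 12hLO, pH 7.0 Hepes buffer, after 15 min compound preincubation.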
DT40 TDP1 no CPT = qHTS for Inhibitors of human tyrosyl-DNA phosphodiesterase 1 (TDP1): qHTS in cells in absence of CPT | DT40 Tdp1-/- hTDP1 cells, no CPT, ATP luminescence, 48 h | Potency, µM (series often up to 46.2 µM), for inactives: at the highest dose activity change, negative = growth inhibition, hits mostly inhibitors | hit rate 15% among 420,000 | AID 686978, 2013; note: nearly all actives have a fitted effect of over 55% in size
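Readout: luminescence from CellTiter-Glo after 30 min in the dark at RT. Cells: DT40 Tdp1-/- with stable hTDP1, 400/well. Exposure: compounds alone, ≥48 hr, 37 °C.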
* hit, by the source's call; ! = not confirmed by another sample; [ ] = another dose, or the depositor's remark. A selection: hits, their analogues and other compounds. The true share with any hit is near 15%. Calls come from the whole dose curve; as a rule, active = well fitted curve in the direction sought with a large enough effect; inconclusive = small, poorly fitted or top-dose-only effect, or another doubt; inactive = no such curve, though single readings can be large; an effect the other way counts as inactive or inconclusive. % is set by controls: 0 for no effect and ±100 for the full control effect; potency is the fitted concentration of half-maximal effect.

Screening CCOC(=O)[C@]12CCCC=C1N(CCc1ccc(OC)c(OC)c1)C(=O)[C@H](CC(=O)N1CCCCC1)C2 returned TDP1 cell CPT 15µM*, 12-LOX inh 13% and DT40 TDP1 no CPT 12µM*.
Screening Cc1ccc(NC(=O)Nc2ccc3c(c2)nc(C)n3C)cc1C returned RORgamma inh 42%, Gal4-VP16 FLuc -17% and ELG1 repair inh inconclusive.
CCc1nc(SCC(=O)Nc2ccc(N(C)C)cc2)c2ccccc2n1 was read as RORgamma inh 0%, Gal4-VP16 FLuc -14%, ELG1 repair inh inconclusive, TDP1 cell CPT inconclusive, 12-LOX inh 0% and DT40 TDP1 no CPT 15µM*.
For COc1ccc(/C=C2\SC(=Nc3ccccc3)NC2=O)cc1 the results were RORgamma inh -39%, Gal4-VP16 FLuc -13% and ELG1 repair inh -17%.
Screening CN(C)S(=O)(=O)c1ccc(C(=O)NCCSc2ccccc2)cc1 returned RORgamma inh -30%, Gal4-VP16 FLuc -26%, ELG1 repair inh inconclusive, TDP1 cell CPT -20%, 12-LOX inh 28% and DT40 TDP1 no CPT inconclusive.
CC1=C[C@@H](CNC(=O)c2ccccn2)[C@H](C(C)C)C[C@H]1Cc1nnc(-c2ccncc2)o1 was read as 12-LOX inh 0%[176 µM].
`Cc1nn(C)c(C)c1CN(Cc1ccc2c(C)cc(=O)oc2c1)C1CC1` gave 12-LOX inh 66%.
`O=C(/C=C/Nc1ccc(F)cc1)c1ccc(Br)cc1` gave RORgamma inh 5%, Gal4-VP16 FLuc inconclusive, ELG1 repair inh inconclusive, TDP1 cell CPT 17%, 12-LOX inh -14% and DT40 TDP1 no CPT 0%.
`Cn1cc(C2=C(c3ccc(Cl)cc3Cl)C(=O)NC2=O)c2ccccc21` gave RORgamma inh inconclusive, Gal4-VP16 FLuc -5%, ELG1 repair inh inconclusive, TDP1 cell CPT inconclusive, 12-LOX inh -8% and DT40 TDP1 no CPT 11µM*!.
Cc1ccccc1NC(=S)N1CCCC1 was read as RORgamma inh -33%, Gal4-VP16 FLuc -5%, ELG1 repair inh 3%, TDP1 cell CPT 2%, 12-LOX inh -26% and DT40 TDP1 no CPT -16%.
For CCN(CC)S(=O)(=O)c1cccc(NS(=O)(=O)c2cccs2)c1 the results were 12-LOX inh 1%.
For C=CCOc1ccc(CNn2nnnc2N)cc1 the results were RORgamma inh inconclusive, Gal4-VP16 FLuc -1%, ELG1 repair inh -10%, TDP1 cell CPT inconclusive, 12-LOX inh 11% and DT40 TDP1 no CPT inconclusive.
O=C(/C=C/c1ccc(O)c(O)c1)c1ccccc1O was read as RORgamma inh -21%, Gal4-VP16 FLuc inconclusive, ELG1 repair inh inconclusive, TDP1 cell CPT 12µM*, 12-LOX inh 7.1µM* and DT40 TDP1 no CPT inconclusive.
For CC(=O)Nc1cccc(NC(=S)Nc2ccc(F)c(Cl)c2)c1 the results were RORgamma inh 1%, Gal4-VP16 FLuc -22%, ELG1 repair inh 2%, TDP1 cell CPT 16µM*, 12-LOX inh inconclusive and DT40 TDP1 no CPT inconclusive.
Screening Cc1cccc(-n2cc(CNCCc3nc(C)cc(C)n3)c(-c3cccc(F)c3)n2)c1 returned RORgamma inh -35%, Gal4-VP16 FLuc -13%, ELG1 repair inh 23µM*, TDP1 cell CPT 12µM*, 12-LOX inh inconclusive and DT40 TDP1 no CPT 4.6µM*.
Screening COc1ccc(C(=O)C(C)OC(=O)C23CC4CC(CC(Cl)(C4)C2)C3)c(OC)c1 (configuration not stated) returned 12-LOX inh 74%.
`Cc1ncsc1CCC(=O)NCc1cc2n(n1)CCN(C(=O)N(C)C)C2` gave 12-LOX inh -4%.
